Outcome and AC50 data for 6 compounds are collected here from PubChem BioAssay (EPA / NIEHS).

Activity calls are given as the source filed them. Rule for the calls: active = hit-call score of the fitted dose curve at least 0.9, where 1 is the maximum; inactive = score below 0.9.

Assay [1] is described as follows: ATG_GLI_CIS: Attagene CIS-FACTORIAL HepG2 Assay for human Zinc Finger Protein GLI1 (AID 2282945). The conditions noted are these: HepG2, Attagene cis-factorial reporter mRNA, GLI element; actives raise or lower the signal. The method in brief:
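Transiently transfected HepG2 cells report endogenous transcription factor activity via cis-element-driven reporter units. After 24 h compound exposure, reporter mRNA was measured by RT-PCR with capillary electrophoresis; bidirectional fitting against DMSO baseline.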

In assay [2] the target is Bile acid receptor (Homo sapiens) (UniProt Q96RI1). The assay can be described thus: ATG_IR1_CIS: Attagene CIS-FACTORIAL HepG2 Assay for human Nuclear Receptor Subfamily 1 Group H Member 4 (NR1H4), IR1 submotif (AID 2282946). The conditions noted are these: IR1 reporter transcription, actives raise or lower the signal. The method in brief:
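Fluorescence of capillary-separated, HpaI-digested RT-PCR reporter products gave IR1-element mRNA induction in HepG2 cells 24 h after dosing. Endogenous transcription factors drove the cis-regulated reporters; activity was fitted bidirectionally against DMSO.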

A short description of assay [3]: ATG_GRE_CIS: Attagene CIS-FACTORIAL HepG2 Assay for human Glucocorticoid Response Elements (GRE) (AID 2282947). The conditions noted are these: HepG2 GRE cis-reporter, Attagene multiplex mRNA; actives raise or lower the signal. The method in brief: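 Read-out: fluorescent reporter-transcript fragments separated by capillary electrophoresis after RT-PCR. Transiently transfected HepG2 cells carrying cis-element-driven reporter units were dosed for 24 h; gain or loss of signal fitted against DMSO control.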

Assay [4] is described as follows: ATG_ISRE_CIS: Attagene CIS-FACTORIAL HepG2 Assay for human Interferon Regulatory Factor 1 (IRF1) binding to an Interferon-Stimulated Response Element (ISRE) (AID 2282948). The note with it: HepG2 ISRE cis-reporter (Attagene), mRNA transcription readout; actives raise or lower the signal. The method in brief: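 Multiplexed mRNA reporter readout in human liver HepG2 cells: cis-element-driven reporters transfected, compound added for 24 h, transcripts amplified, fluorescently labelled and sized by capillary electrophoresis; curve fitting bidirectional against DMSO.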

Assay [5] in a line: ATG_M_32_CIS: Attagene CIS-FACTORIAL HepG2 Assay for M32 Transcription Factor (Internal Marker) (AID 2282949).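 Note: background control marker of the multiplexed CIS panel rather than a real target.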 The note with it: HepG2 Attagene cis-factorial M32 reporter, mRNA; actives raise or lower the signal. The method in brief: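 Using DMSO as baseline, bidirectional curve fits were applied to reporter mRNA signals. These came from transiently transfected HepG2 cells exposed for 24 h, with RNA analysed by RT-PCR, FAM primer extension, HpaI digestion and CE.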

Assay [6] is described as follows: ATG_M_06_CIS: Attagene CIS-FACTORIAL HepG2 Assay for M06 Transcription Factor (Internal Marker) (AID 2282950). The conditions noted are these: HepG2 Attagene CIS-FACTORIAL M06 internal marker reporter; actives raise or lower the signal. In outline:
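Terse: HepG2, transient MRTU transfection (FuGene 6), 24 h dosing; total RNA, oligo(dT) RT, PCR, FAM label, HpaI cut, capillary electrophoresis; bidirectional fit vs DMSO baseline; background-control endpoint.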

Assay [7] deals with Hypoxia-inducible factor 1-alpha (Homo sapiens) (UniProt Q16665). Description: ATG_HIF1a_CIS: Attagene CIS-FACTORIAL HepG2 Assay for human Hypoxia Inducible Factor 1 (HIF1A) (AID 2282951). The conditions noted are these: HepG2 Attagene cis-factorial HIF1a reporter transcription; actives raise or lower the signal. In outline:
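After 24 h chemical exposure of reporter-transfected HepG2 cells, reporter cDNA was PCR-amplified, labelled by 6-FAM primer extension (2 min 95 C, 20 s 68 C, 10 min 72 C), HpaI-cut (2 h, 37 C) and analysed by CE.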

Assay [8] has as its target Hepatocyte nuclear factor 6 (Homo sapiens) (UniProt Q9UBC0). The assay can be described thus: ATG_HNF6_CIS: Attagene CIS-FACTORIAL HepG2 Assay for human Hepatocyte Nuclear Factor 6 (HNF6) (AID 2282952). The conditions noted are these: HepG2 Attagene cis-factorial HNF6 reporter transcription; actives raise or lower the signal. The method in brief:
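Endogenous transcription factor activity in human HepG2 liver cells was captured through cis-regulated reporter constructs. After 24 h treatment, reporter mRNA was measured by RT-PCR with capillary electrophoresis, and activity was fitted in both directions relative to DMSO.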

Assay [9] addresses Heat shock factor protein 1 (Homo sapiens) (UniProt Q00613). Description: ATG_HSE_CIS: Attagene CIS-FACTORIAL HepG2 Assay for human Heat Shock Transcription Factor 1 (HSE) (AID 2282953). The note with it: HepG2 HSE cis-reporter, Attagene RNA transcription; actives raise or lower the signal. The method in brief: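 Read-out: fluorescence of reporter-specific RT-PCR fragments separated by capillary electrophoresis. HepG2 carrying transfected cis-element reporter units; 24 h dosing; activity fitted in both directions relative to DMSO baseline.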

Assay [10] is described as follows: ATG_MRE_CIS: Attagene CIS-FACTORIAL HepG2 Assay for human Metal Responsive Element (MRE) (AID 2282954). The note with it: HepG2 MRE cis-reporter transcription, Attagene multiplex; actives raise or lower the signal. In outline: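 RT-PCR/capillary electrophoresis readout of reporter mRNA, 24 h post-dosing, in HepG2 cells transfected with multiplexed cis-regulated reporter constructs. Gain or loss of signal fitted bidirectionally against DMSO baseline.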

A short description of assay [11]: ATG_PBREM_CIS: Attagene CIS-FACTORIAL HepG2 Assay for human Phenobarbital-responsive Enhancer Module (PBREM) (AID 2282955). The conditions noted are these: HepG2 PBREM cis-reporter, Attagene multiplexed transcription; actives raise or lower the signal. In outline:
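Measures endogenous factor action on a phenobarbital-responsive enhancer module. HepG2 transiently carrying cis reporters, 24 h treatment, mRNA read-out by RT-PCR plus capillary electrophoresis.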

The target in assay [12] is Paired box protein Pax-6 (Homo sapiens) (UniProt P26367). The assay can be described thus: ATG_Pax6_CIS: Attagene CIS-FACTORIAL HepG2 Assay for human Paired Box 6 (PAX6) (AID 2282956). The note with it: HepG2 CIS-FACTORIAL PAX6 reporter transcription, RNA readout; actives raise or lower the signal. The method in brief: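 Fluorescent RT-PCR products separated by capillary electrophoresis report PAX6-linked promoter mRNA in HepG2 cells 24 h post-dose. Curves fitted bidirectionally, DMSO as negative control.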
Sequence of Paired box protein Pax-6 (Homo sapiens) (P26367 whole entry, looked up): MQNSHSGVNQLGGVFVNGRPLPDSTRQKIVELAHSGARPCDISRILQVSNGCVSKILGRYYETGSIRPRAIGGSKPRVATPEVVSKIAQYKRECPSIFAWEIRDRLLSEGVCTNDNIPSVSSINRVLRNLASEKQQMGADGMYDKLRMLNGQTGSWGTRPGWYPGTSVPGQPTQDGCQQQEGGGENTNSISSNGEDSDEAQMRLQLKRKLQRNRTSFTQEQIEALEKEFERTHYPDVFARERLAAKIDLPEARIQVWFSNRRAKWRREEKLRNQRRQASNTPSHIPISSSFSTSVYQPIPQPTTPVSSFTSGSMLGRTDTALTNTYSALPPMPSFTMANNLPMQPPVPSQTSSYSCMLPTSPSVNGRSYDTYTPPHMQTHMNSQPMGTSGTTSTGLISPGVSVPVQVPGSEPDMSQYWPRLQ

The nature of assay [13]: ATG_PXRE_CIS: Attagene CIS-FACTORIAL HepG2 Assay for human Pregnane X Receptor Element (PXRE) (AID 2282957). The conditions noted are these: HepG2 Attagene CIS-FACTORIAL PXRE reporter, mRNA; actives raise or lower the signal. The method in brief: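 Endogenous transcription factor activity in HepG2 was gauged through induction of reporter mRNA driven by a cis-regulating promoter element, sampled 24 h post-treatment. Activity was fitted in both directions against DMSO negative control.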

Assay [14] can be described thus: ATG_PPRE_CIS: Attagene CIS-FACTORIAL HepG2 Assay for human Peroxisome Proliferator-activated Response Element (PPRE) (AID 2282958). The note with it: HepG2 PPRE cis-element reporter, Attagene transcription factor profiling; actives raise or lower the signal. In outline: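 PPRE activity in HepG2: transient cis-reporter transfection, 24 h compound incubation, reporter mRNA by RT-PCR and CE fluorescence; gain/loss fitted against DMSO.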

A short description of assay [15]: ATG_RORE_CIS: Attagene CIS-FACTORIAL HepG2 Assay for human RAR-related Orphan Receptor Element (RORE) (AID 2282959). The note with it: HepG2 Attagene cis-factorial RORE reporter, mRNA; actives raise or lower the signal. The method in brief:
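A 24-hour exposure of transfected HepG2 hepatoma cells precedes RNA isolation and reporter RT-PCR. Labeled products are digested with HpaI and resolved by capillary electrophoresis, with gain or loss of signal scored relative to DMSO.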

Assay [16] is described as follows: ATG_Sox_CIS: Attagene CIS-FACTORIAL HepG2 Assay for human SRY-box transcription factor (SOX) (AID 2282960). The conditions noted are these: HepG2 Attagene cis-factorial SOX reporter, mRNA; actives raise or lower the signal. In outline:
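HepG2, cis reporter units, 24 h exposure. Reporter mRNA: RT-PCR → FAM labelling → HpaI → CE fluorescence. Bidirectional fit vs DMSO.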

Assay [17] has as its target Transcription factor Sp1 (Homo sapiens) (UniProt P08047). Description: ATG_Sp1_CIS: Attagene CIS-FACTORIAL HepG2 Assay for human Specificity Protein 1 (Sp1) (AID 2282961). The note with it: HepG2 Sp1 cis-reporter transcription, actives raise or lower the signal. The method in brief:
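Liver-derived HepG2 cells, cis-element reporter library, 24 h treatment; RNA isolated, cDNA amplified with reporter-specific primers, FAM-labeled fragments sized on capillary analyzer. DMSO baseline, bidirectional curve fit.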

Assay [18] can be described thus: ATG_SREBP_CIS: Attagene CIS-FACTORIAL HepG2 Assay for human Sterol Regulatory Element Binding (SREBP) (AID 2282962). The conditions noted are these: HepG2 Attagene cis-factorial SREBP reporter, mRNA; actives raise or lower the signal. In outline:
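Endogenous factor activity is measured in HepG2 through multiplexed reporter units under cis-element control. Following a 24 h incubation, reporter transcripts are reverse-transcribed, PCR-amplified and sized by capillary electrophoresis; activity is fitted in both directions relative to DMSO.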

In assay [19] the target is Signal transducer and activator of transcription 3 (Homo sapiens) (UniProt P40763). The assay can be described thus: ATG_STAT3_CIS: Attagene CIS-FACTORIAL HepG2 Assay for human Signal Transducer and Activator of Transcription 3 (STAT3) (AID 2282963). The note with it: HepG2, Attagene cis-factorial STAT3 reporter transcription; actives raise or lower the signal. In outline:
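Readout: fluorescent reporter mRNA fragments resolved by capillary electrophoresis. Setup: HepG2 transfected with MRTUs reporting endogenous transcription-factor activity, dosed 24 h. Gain or loss of signal fitted bidirectionally against DMSO control.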

Assay [20] can be described thus: ATG_TA_CIS: Attagene CIS-FACTORIAL HepG2 Assay for human TA Basal Promoter (AID 2282964). The note with it: HepG2 Attagene CIS-factorial TA basal promoter reporter; actives raise or lower the signal. In outline: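 Transfected HepG2, 24 h compound exposure; RNA → RT-PCR → FAM primer extension → HpaI cut → CE fluorescence. Gain/loss-of-signal fitted against DMSO negative control. Background-control readout.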

Sequence of Hypoxia-inducible factor 1-alpha (Homo sapiens) (Q16665 whole entry, looked up): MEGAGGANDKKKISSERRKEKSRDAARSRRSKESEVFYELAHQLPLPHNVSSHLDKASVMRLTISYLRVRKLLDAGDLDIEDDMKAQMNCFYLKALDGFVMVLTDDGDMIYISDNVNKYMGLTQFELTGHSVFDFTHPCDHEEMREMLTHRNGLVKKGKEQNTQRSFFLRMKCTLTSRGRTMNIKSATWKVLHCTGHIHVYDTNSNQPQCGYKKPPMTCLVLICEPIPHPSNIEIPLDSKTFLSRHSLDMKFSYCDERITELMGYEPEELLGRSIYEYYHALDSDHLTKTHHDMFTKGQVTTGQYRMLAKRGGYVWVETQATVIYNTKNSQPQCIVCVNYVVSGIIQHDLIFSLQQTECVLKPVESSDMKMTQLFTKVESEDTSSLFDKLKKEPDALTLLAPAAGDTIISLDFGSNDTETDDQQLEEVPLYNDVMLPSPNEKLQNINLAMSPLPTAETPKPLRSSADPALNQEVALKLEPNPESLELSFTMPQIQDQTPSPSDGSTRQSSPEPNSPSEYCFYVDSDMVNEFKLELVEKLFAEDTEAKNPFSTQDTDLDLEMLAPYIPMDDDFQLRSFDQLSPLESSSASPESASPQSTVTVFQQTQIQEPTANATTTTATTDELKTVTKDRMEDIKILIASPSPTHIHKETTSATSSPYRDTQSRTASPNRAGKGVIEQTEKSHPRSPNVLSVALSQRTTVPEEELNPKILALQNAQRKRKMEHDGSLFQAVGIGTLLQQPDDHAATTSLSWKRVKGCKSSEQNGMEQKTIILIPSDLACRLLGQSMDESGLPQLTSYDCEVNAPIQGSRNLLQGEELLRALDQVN
Sequence of Signal transducer and activator of transcription 3 (Homo sapiens) (P40763 whole entry, looked up, the tested form may be a part): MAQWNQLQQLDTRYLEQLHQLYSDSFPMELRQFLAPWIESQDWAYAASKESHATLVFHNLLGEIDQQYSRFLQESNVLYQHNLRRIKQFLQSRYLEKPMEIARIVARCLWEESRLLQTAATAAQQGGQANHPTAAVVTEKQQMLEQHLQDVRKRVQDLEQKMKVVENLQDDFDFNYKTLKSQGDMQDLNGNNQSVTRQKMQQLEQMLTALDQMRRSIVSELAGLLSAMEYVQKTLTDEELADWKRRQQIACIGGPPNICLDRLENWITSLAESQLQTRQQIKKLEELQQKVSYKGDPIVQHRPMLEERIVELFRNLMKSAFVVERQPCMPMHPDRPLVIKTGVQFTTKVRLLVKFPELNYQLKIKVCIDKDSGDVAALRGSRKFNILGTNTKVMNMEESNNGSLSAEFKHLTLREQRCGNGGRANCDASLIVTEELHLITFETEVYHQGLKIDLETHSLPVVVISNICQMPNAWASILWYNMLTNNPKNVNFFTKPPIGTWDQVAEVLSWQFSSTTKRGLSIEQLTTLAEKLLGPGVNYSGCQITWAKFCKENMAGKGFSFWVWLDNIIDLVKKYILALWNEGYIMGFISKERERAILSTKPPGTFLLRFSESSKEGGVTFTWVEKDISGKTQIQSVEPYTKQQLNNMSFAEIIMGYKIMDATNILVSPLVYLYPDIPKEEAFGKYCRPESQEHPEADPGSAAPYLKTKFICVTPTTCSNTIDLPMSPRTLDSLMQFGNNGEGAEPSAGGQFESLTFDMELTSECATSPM
Sequence of Bile acid receptor (Homo sapiens) (Q96RI1 whole entry, looked up): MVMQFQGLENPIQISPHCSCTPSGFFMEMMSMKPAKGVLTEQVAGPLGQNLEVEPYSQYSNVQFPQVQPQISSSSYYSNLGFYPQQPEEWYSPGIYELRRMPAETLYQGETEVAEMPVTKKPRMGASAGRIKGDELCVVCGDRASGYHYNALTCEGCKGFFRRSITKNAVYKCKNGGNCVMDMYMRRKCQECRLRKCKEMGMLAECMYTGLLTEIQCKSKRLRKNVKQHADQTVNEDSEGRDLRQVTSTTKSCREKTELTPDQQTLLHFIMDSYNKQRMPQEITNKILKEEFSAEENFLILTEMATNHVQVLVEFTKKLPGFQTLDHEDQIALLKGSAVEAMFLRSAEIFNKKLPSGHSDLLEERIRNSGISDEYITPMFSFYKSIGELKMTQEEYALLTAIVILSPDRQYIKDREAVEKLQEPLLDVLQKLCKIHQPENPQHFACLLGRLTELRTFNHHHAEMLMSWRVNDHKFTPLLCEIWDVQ
Sequence of Heat shock factor protein 1 (Homo sapiens) (Q00613 whole entry, looked up, the tested form may be a part): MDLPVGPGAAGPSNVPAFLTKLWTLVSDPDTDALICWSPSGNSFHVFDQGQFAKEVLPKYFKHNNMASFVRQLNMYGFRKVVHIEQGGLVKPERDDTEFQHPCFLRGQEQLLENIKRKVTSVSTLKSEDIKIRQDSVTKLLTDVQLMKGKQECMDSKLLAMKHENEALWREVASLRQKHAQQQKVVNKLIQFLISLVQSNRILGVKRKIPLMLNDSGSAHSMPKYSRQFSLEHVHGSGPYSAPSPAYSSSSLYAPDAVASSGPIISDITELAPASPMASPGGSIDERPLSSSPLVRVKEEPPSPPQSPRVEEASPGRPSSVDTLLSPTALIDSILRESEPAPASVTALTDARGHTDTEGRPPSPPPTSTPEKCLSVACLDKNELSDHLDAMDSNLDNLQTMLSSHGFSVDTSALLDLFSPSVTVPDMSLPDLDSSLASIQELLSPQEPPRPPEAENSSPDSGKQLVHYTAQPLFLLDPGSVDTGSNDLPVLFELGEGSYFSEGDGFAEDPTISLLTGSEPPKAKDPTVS
Sequence of Hepatocyte nuclear factor 6 (Homo sapiens) (Q9UBC0 whole entry, looked up): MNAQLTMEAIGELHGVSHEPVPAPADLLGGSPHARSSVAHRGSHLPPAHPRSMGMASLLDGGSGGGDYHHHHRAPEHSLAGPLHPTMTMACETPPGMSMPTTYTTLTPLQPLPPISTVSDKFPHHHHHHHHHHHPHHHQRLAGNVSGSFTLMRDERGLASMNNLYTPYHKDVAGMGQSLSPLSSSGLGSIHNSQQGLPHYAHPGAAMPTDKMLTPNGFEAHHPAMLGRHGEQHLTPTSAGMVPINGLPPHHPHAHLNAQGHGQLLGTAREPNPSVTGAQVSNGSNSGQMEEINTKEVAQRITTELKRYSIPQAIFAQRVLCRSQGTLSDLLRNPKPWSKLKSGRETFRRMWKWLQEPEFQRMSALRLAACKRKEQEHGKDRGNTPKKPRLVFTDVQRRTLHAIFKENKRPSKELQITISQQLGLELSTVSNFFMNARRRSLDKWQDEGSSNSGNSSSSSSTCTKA
Sequence of Transcription factor Sp1 (Homo sapiens) (P08047 whole entry, looked up, the tested form may be a part): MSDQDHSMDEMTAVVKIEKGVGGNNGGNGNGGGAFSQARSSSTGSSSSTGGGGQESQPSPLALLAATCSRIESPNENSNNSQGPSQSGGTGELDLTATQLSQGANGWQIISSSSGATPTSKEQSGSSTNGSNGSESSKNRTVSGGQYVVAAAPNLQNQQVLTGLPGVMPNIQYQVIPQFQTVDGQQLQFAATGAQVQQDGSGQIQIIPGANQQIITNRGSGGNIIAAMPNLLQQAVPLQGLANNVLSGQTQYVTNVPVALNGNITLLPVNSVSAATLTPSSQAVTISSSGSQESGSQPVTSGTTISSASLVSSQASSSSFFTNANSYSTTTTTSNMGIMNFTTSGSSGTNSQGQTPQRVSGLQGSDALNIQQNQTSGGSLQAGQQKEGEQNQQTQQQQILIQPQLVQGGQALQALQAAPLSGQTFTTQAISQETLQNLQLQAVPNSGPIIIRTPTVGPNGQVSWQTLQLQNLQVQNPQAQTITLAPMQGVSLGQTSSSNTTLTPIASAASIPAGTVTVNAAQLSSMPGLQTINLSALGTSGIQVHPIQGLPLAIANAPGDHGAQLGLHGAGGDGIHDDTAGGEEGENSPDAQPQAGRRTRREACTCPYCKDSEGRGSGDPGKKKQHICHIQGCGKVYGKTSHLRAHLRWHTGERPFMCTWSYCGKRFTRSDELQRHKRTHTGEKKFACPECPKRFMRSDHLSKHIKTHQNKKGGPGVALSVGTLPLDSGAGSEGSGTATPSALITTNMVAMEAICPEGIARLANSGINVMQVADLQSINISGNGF

Turning to `C=CC(=O)OCC(F)(F)C(F)(F)C(F)(F)C(F)(F)C(F)(F)C(F)(F)C(F)(F)F`, the compound was called inactive in assay [1], in [2], in assay [3], in assay [4], in [5] and in assay [6]. The compound was classed as inactive in assay [7], in [8], in [9], in assay [10], in [11] and in assay [12]. Also, the compound was called inactive in assay [13], in assay [14], in assay [15], in assay [16], in [17] and in assay [18]. In addition, the result in assay [19] and in assay [20] was inactive.
For `O=C(O)C(F)(F)C(F)(F)C(F)(F)C(F)(F)C(F)(F)C(F)(F)C(F)(F)C(F)(F)C(F)(F)C(F)(F)C(F)(F)C(F)(F)C(F)(F)F`, the outcome in assay [1], in assay [2], in [3], in [4], in assay [5] and in [6] was inactive. Besides, the call in [7], in assay [8], in assay [9], in [10], in assay [11] and in assay [12] was inactive. Besides, the compound was called inactive in [14], in assay [15], in [16], in assay [17], in [18] and in assay [19]. The compound was classed as inactive in assay [20]. Also, the AC50 in assay [13] is 21.8 µM (active).
On to `FC(F)(F)C(F)(F)C(F)(F)C(F)(F)C(F)(F)CCI`, for which the result in assay [1], in [2], in [3], in assay [4], in assay [5] and in assay [6] was inactive. The result in assay [7], in assay [8], in [9], in assay [10], in assay [11] and in assay [12] was inactive. The compound was called inactive in assay [14], in assay [15], in assay [16], in assay [17], in [18] and in assay [19]. In assay [20], the result was inactive. Also, the AC50 in assay [13] was 39.9 µM (active).
Turning to `Oc1ccc(Nc2ccccc2)cc1`, the outcome in [1], in assay [2], in [3], in assay [4], in [5] and in [6] was inactive. For the same compound, the compound was called inactive in [7], in assay [8], in assay [11], in assay [12], in [14] and in assay [16]. In addition, the compound was called inactive in [17], in [18] and in assay [19]. In addition, the AC50 is 168 µM (active) in [9]; 61.1 µM (active) in assay [10]; 21.9 µM (active) in assay [13]; 74.6 µM (active) in assay [15]; 58.1 µM (active) in [20].
As to `CC(C)OC(=O)c1ccccc1C(=O)OC(C)C`, the call in assay [1], in assay [2], in assay [3], in assay [4], in [5] and in [6] was inactive. The compound was classed as inactive in assay [7], in [8], in assay [9], in assay [10], in assay [11] and in assay [12]. Also, the compound was called inactive in [14], in [15], in [16], in [17], in assay [18] and in assay [19]. In [20], the compound was called inactive.
Take `OCCCC(F)(F)C(F)(F)C(F)(F)F`: the compound was called inactive in assay [1], in assay [3], in [4], in assay [5], in [6] and in assay [7]. For the same compound, the result in assay [8], in assay [9], in [10], in assay [11], in assay [12] and in [13] was inactive. Also, the compound was classed as inactive in [14], in assay [15], in assay [16], in assay [17], in assay [18] and in assay [19]. The result in assay [20] was inactive.
